From PubChem BioAssay (NCI)
Compounds without any hit were thinned out: in the full panel of roughly 79,000, 15% have a hit. Activity calls are given as the source filed them. No stated cut-off is given here; in the data, active means growth inhibition above about 70%; inactive means the rest.

What was measured:
[1] = NCI Yeast Anticancer Drug Screen. Data for the wt2 strain (AID 169);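 further: 0% = growth of vehicle-treated yeast cultures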; details: S. cerevisiae wt2 strain growth inhibition, active compounds read high
Procedure, shortened: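 This strain belongs to a panel of yeast strains with defined genetic alterations in DNA damage repair or cell cycle control. Compounds are applied, and growth inhibition is measured against vehicle-treated cultures.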

[2] = NCI Yeast Anticancer Drug Screen. Data for the mlh1 strain (AID 171);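 further: 0% = growth of vehicle-treated control cultures of the same strain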; details: S. cerevisiae mlh1 strain growth inhibition, active compounds read high
Procedure, shortened: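 Growth of the mutant yeast strain after compound exposure, expressed as inhibition relative to vehicle-only controls.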

[3] = NCI Yeast Anticancer Drug Screen. Data for the sgs1 strain (AID 173);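 further: 0% = growth of vehicle-only control cultures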; details: S. cerevisiae sgs1 mutant, active compounds read high
Procedure, shortened: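 Growth of a yeast strain bearing a defined genetic alteration is measured after compound treatment. Inhibition is expressed relative to vehicle-only controls.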

[4] = NCI Yeast Anticancer Drug Screen. Data for the mlh1 rad18 strain (AID 175); details: S. cerevisiae mlh1 rad18 strain growth inhibition, active compounds read high
Procedure, shortened: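 Read-out is yeast growth inhibition, calculated against vehicle-only controls. The compound was applied to a strain engineered with DNA damage repair alterations.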

[5] = NCI Yeast Anticancer Drug Screen. Data for the rad18 strain (AID 177); details: S. cerevisiae rad18 mutant growth inhibition, active compounds read high
Procedure, shortened: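 Growth of the mutant yeast strain after compound exposure, normalised to vehicle-only cultures.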

[6] = NCI Yeast Anticancer Drug Screen. Data for the rad52 strain (AID 147);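 further: 0% = growth of vehicle-treated control cultures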; details: S. cerevisiae rad52 mutant growth inhibition, active compounds read high
Procedure, shortened: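 Compounds are applied to a genetically defined yeast strain lacking normal DNA damage repair, and inhibition of growth is expressed relative to cultures given vehicle only.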

[7] = NCI Yeast Anticancer Drug Screen. Data for the wt1 strain (AID 149);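 further: 0% = growth of vehicle-treated wt1 cultures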; details: S. cerevisiae wt1 strain (SPY 50644) growth inhibition, active compounds read high
Procedure, shortened: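 wt1 strain grown with compound or vehicle; inhibition taken from the growth difference.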

[8] = NCI Yeast Anticancer Drug Screen. Data for the rad50EPP+ strain (AID 151);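 further: 0% = growth of vehicle-treated control cultures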; details: S. cerevisiae rad50 mutant strain, active compounds read high
Procedure, shortened: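 Compounds were applied to the rad50EPP+ yeast strain, which bears a defined DNA repair alteration, and growth inhibition was determined relative to vehicle-treated cultures.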

[9] = NCI Yeast Anticancer Drug Screen. Data for the mgt1 strain (AID 153); details: S. cerevisiae mgt1 mutant growth inhibition, active compounds read high
Procedure, shortened: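 Strain: mgt1 yeast, one of a set carrying defined DNA damage repair or cell cycle control alterations. Compound-treated growth compared with vehicle.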

[10] = NCI Yeast Anticancer Drug Screen. Data for the rad50 strain (AID 155);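 further: 0% = growth of vehicle-only cultures of the same strain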; details: S. cerevisiae rad50 strain growth inhibition, active compounds read high
Procedure, shortened: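 DNA repair mutant yeast, compound exposure, growth read-out; inhibition is taken relative to vehicle.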

[11] = NCI Yeast Anticancer Drug Screen. Data for the mec2-1 strain (AID 157); details: S. cerevisiae mec2-1 strain, active compounds read high
Procedure, shortened: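 Strain: mec2-1 (DNA repair/cell cycle alteration). Compound exposure, then growth measured; inhibition expressed relative to vehicle.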

[12] = NCI Yeast Anticancer Drug Screen. Data for the rad14 strain (AID 159);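 further: 0% = growth of vehicle-treated control cultures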; details: S. cerevisiae rad14 strain growth inhibition, active compounds read high
Procedure, shortened: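 DNA repair-defective yeast, compound-exposed; % growth inhibition derived by comparison with vehicle-treated controls.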

[13] = NCI Yeast Anticancer Drug Screen. Data for the sgs1 mgt1 strain (AID 161);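 further: 0% = growth of cultures given vehicle only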; details: S. cerevisiae sgs1 mgt1 strain, active compounds read high
Procedure, shortened: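 Test agents were incubated with a DNA-repair-mutant yeast strain. Growth was then read and compared against vehicle-treated controls.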

[14] = NCI Yeast Anticancer Drug Screen. Data for the CLN2oe strain (AID 163);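 further: 0% = growth of vehicle-only control cultures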; details: S. cerevisiae CLN2oe strain, active compounds read high
Procedure, shortened: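 Growth of a genetically modified yeast strain is measured after compound exposure and compared with cultures given vehicle alone.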

[15] = NCI Yeast Anticancer Drug Screen. Data for the cln2 rad14 strain (AID 165);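 further: 0% = growth equal to vehicle treated cultures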; details: S. cerevisiae cln2 rad14 strain, active compounds read high
Procedure, shortened: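 Compounds are applied to the cln2 rad14 yeast strain, and growth is then compared with that of vehicle-treated cultures to give inhibition.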

[16] = NCI Yeast Anticancer Drug Screen. Data for the bub3 strain (AID 167); details: S. cerevisiae bub3 mutant strain, active compounds read high
Procedure, shortened: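 In this screen, a yeast mutant lacking normal mitotic checkpoint function is challenged with compound. Relative growth versus vehicle gives the inhibition value.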

[17] = at 5.0 µM (retest, dose inferred, filed as 0.5)
[18] = at 50.0 µM (retest, dose inferred, filed as 5.0)

Measured: growth inhibition

CCCCCCCN(CCCCCCC)CC(=O)c1ccc2cc(Cl)c3ccccc3c2c1
active: [1]; at 11.0 µM 98% | [1]; at 33.0 µM 97% | [1]; at 100.0 µM 95% | [2]; at 11.0 µM 98% | [2]; at 33.0 µM 97% | [2]; at 100.0 µM 93% | [3]; at 11.0 µM 98% | [3]; at 33.0 µM 97% | [3]; at 100.0 µM 93% | [4]; [18] 94% | [4]; at 50.0 µM 99.5% | [5]; at 11.0 µM 98% | [5]; at 33.0 µM 97% | [5]; at 100.0 µM 93%
inactive: [1]; at 1.2 µM 32% | [1]; at 3.7 µM 64% | [2]; at 1.2 µM -9% | [2]; at 3.7 µM 40% | [3]; at 1.2 µM 5% | [3]; at 3.7 µM 26% | [4]; [17] 25% | [5]; at 1.2 µM -9% | [5]; at 3.7 µM 19%

CCN(CC)CCNc1ccc2nc(C)n3c4ccc(OC)cc4c(=O)c1c23
inactive: [6]; at 1.2 µM 22% | [6]; at 3.7 µM 47% | [6]; at 11.0 µM 58% | [7]; at 1.2 µM 27% | [7]; at 3.7 µM 21% | [7]; at 11.0 µM 28% | [7]; at 33.0 µM 15% | [7]; at 100.0 µM 21% | [8]; at 1.2 µM 9% | [8]; at 3.7 µM 9% | [8]; at 11.0 µM 3% | [8]; at 33.0 µM 17% | [8]; at 100.0 µM 31% | [9]; at 1.2 µM 36% | [9]; at 3.7 µM 27% | [9]; at 11.0 µM 18% | [9]; at 33.0 µM 26% | [9]; at 100.0 µM 16% | [10]; at 1.2 µM 41% | [10]; at 3.7 µM 45% | [10]; at 11.0 µM 63% | [10]; at 50.0 µM -12.5% | [11]; at 1.2 µM 32% | [11]; at 3.7 µM 39% | [11]; [17] 16% | [11]; at 11.0 µM 37% | [11]; at 33.0 µM 40% | [11]; [18] 52% | [11]; at 50.0 µM 22.8% | [11]; at 100.0 µM 32% | [12]; at 1.2 µM 33% | [12]; at 3.7 µM 24% | [12]; at 11.0 µM 27% | [12]; at 33.0 µM 30% | [12]; at 100.0 µM 48% | [13]; [17] 13% | [13]; [18] 41% | [13]; at 50.0 µM 18.3% | [14]; at 1.2 µM 1% | [14]; at 3.7 µM 15% | [14]; at 11.0 µM 17% | [14]; at 33.0 µM 21% | [14]; at 100.0 µM 17% | [15]; [17] 25% | [15]; [18] 45% | [15]; at 50.0 µM 28.1% | [16]; at 1.2 µM 11% | [16]; at 3.7 µM 2% | [16]; [17] -31% | [16]; at 11.0 µM -3% | [16]; at 33.0 µM 16% | [16]; [18] 39% | [16]; at 50.0 µM 16.4% | [16]; at 100.0 µM 5% | [1]; at 1.2 µM -22% | [1]; at 3.7 µM -25% | [1]; at 11.0 µM -24% | [1]; at 33.0 µM -15% | [1]; at 100.0 µM -25% | [2]; at 1.2 µM 36% | [2]; at 3.7 µM 27% | [2]; at 11.0 µM 18% | [2]; at 33.0 µM 26% | [2]; at 100.0 µM 16% | [3]; at 1.2 µM 27% | [3]; at 3.7 µM 27% | [3]; at 11.0 µM 26% | [3]; at 33.0 µM 8% | [3]; at 100.0 µM 25% | [4]; [17] 29% | [4]; [18] 56% | [5]; at 1.2 µM 34% | [5]; at 3.7 µM 41% | [5]; at 11.0 µM 57% | [5]; at 33.0 µM 66%
active: [6]; at 33.0 µM 75% | [6]; at 100.0 µM 83% | [10]; [17] 84% | [10]; at 33.0 µM 82% | [10]; [18] 95% | [10]; at 100.0 µM 87% | [4]; at 50.0 µM 77.4% | [5]; at 100.0 µM 74%

Cc1c2c(nc3ccccc13)C(=O)c1cccnc1C2=O
inactive: [6]; at 1.2 µM -10% | [6]; at 3.7 µM 0% | [6]; at 11.0 µM 9% | [7]; at 1.2 µM 2% | [7]; at 3.7 µM 9% | [7]; at 11.0 µM 6% | [7]; at 33.0 µM 17% | [8]; at 1.2 µM -6% | [8]; at 3.7 µM -11% | [8]; at 11.0 µM -2% | [8]; at 33.0 µM 45% | [9]; at 1.2 µM 1% | [9]; at 3.7 µM -1% | [9]; at 11.0 µM -10% | [9]; at 33.0 µM 13% | [10]; at 1.2 µM 9% | [10]; at 3.7 µM 15% | [10]; [17] 57% | [10]; at 11.0 µM 21% | [11]; at 1.2 µM -18% | [11]; at 3.7 µM -10% | [11]; [17] -4% | [11]; at 11.0 µM -13% | [11]; at 33.0 µM 7% | [11]; at 50.0 µM 66.8% | [12]; at 1.2 µM 3% | [12]; at 3.7 µM 3% | [12]; at 11.0 µM 4% | [12]; at 33.0 µM 23% | [13]; [17] 1% | [14]; at 1.2 µM -8% | [14]; at 3.7 µM 1% | [14]; at 11.0 µM 3% | [14]; at 33.0 µM 11% | [15]; [17] -1% | [15]; at 50.0 µM 64% | [16]; at 1.2 µM 5% | [16]; at 3.7 µM 7% | [16]; [17] 12% | [16]; at 11.0 µM -13% | [16]; at 33.0 µM 4% | [1]; at 1.2 µM 3% | [1]; at 3.7 µM -3% | [1]; at 11.0 µM 17% | [1]; at 33.0 µM 20% | [2]; at 1.2 µM 22% | [2]; at 3.7 µM 15% | [2]; at 11.0 µM 20% | [2]; at 33.0 µM 17% | [3]; at 1.2 µM -9% | [3]; at 3.7 µM -11% | [3]; at 11.0 µM -9% | [3]; at 33.0 µM 11% | [4]; [17] 19% | [5]; at 1.2 µM -11% | [5]; at 3.7 µM -5% | [5]; at 11.0 µM 0% | [5]; at 33.0 µM 23%
active: [6]; at 33.0 µM 75% | [6]; at 100.0 µM 94% | [7]; at 100.0 µM 81% | [8]; at 100.0 µM 92% | [9]; at 100.0 µM 78% | [10]; at 33.0 µM 78% | [10]; [18] 90% | [10]; at 50.0 µM 77.8% | [10]; at 100.0 µM 94% | [11]; [18] 90% | [11]; at 100.0 µM 83% | [12]; at 100.0 µM 81% | [13]; [18] 78% | [13]; at 50.0 µM 79.2% | [14]; at 100.0 µM 78% | [15]; [18] 72% | [16]; [18] 83% | [16]; at 50.0 µM 75.7% | [16]; at 100.0 µM 83% | [1]; at 100.0 µM 73% | [2]; at 100.0 µM 84% | [3]; at 100.0 µM 81% | [4]; [18] 90% | [4]; at 50.0 µM 84% | [5]; at 100.0 µM 90%
